APE1 inh-1 = blocks human APE1 abasic DNA cleavage. Potency, µM (series often up to 65.8 µM), most hits filed as inhibitors. recombinant APE1, TAMRA/BHQ-2 abasic DNA cleavage fluorescence. P27695. 350,000 tested, 0.35% active; note: nearly all actives have a fitted effect of over 55% in size
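Readout is kinetic fluorescence (ex 525, em 598 nm) from cleavage of 50 nM TAMRA/BHQ-2 THF abasic duplex by 0.75 nM APE1, compound added 15 min beforehand at RT.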
FEN1 inhibitor = human FEN1 inhibition; P39748; Recombinant FEN1 flap cleavage, fluorescence, 15 min; Potency, µM (titrated, usually from 114 µM), most hits filed as inhibitors; 390,000 tested, 0.35% active; note: nearly all actives have a fitted effect of over 65% in size
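Reaction started by adding substrate (50 nM final) to 10 nM enzyme after 15 min room-temperature compound preincubation. Reads at 0 and 15 min, with data normalized and fitted to a four-parameter Hill equation.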
TDP1 block = blocks human tyrosyl-DNA phosphodiesterase 1. Q9NUW8. recombinant TDP1, AlphaScreen DNA substrate cleavage. Potency, µM (series often up to 130 µM), most hits filed as inhibitors. 350,000 tested, 0.28% active. AID 485290; note: nearly all actives have a fitted effect of over 40% in size
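Steps: enzyme plus compound, 15 min RT; add biotin/phosphotyrosine-FITC oligonucleotide (15 nM final), react 5 min; add donor/acceptor beads (10 ug/ml final), 10 min; read AlphaScreen. Tdp1 at 1 nM final.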
BLM helicase inh = blocks DNA unwinding by human BLM helicase; Potency, µM (doses to about 56.1 µM), actives largely listed as inhibitors; 350,000 tested, 0.2% active; recombinant BLM DNA unwinding, fluorescence dequenching; note: nearly all actives have a fitted effect of over 35% in size
RECQ1 inh-1 = RECQ1 (human) helicase inhibition; 240,000 tested, 0.54% active; P46063; RECQ1 DNA unwinding, red fluorescence kinetic read; Potency, µM (top dose mostly 57.3 µM), actives largely listed as inhibitors; note: nearly all actives have a fitted effect of over 30% in size
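RECQ1T1 50 nM; forked duplex (20 bp + 30-nt ss tails) 200 nM, ATP 2 mM final; pH 8.0, 2 mM MgCl2, 2.5 ug/ml poly(dI-dC); 15 min compound preincubation; discontinuous kinetic read over 2 h at RT.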
DNA dye displace = displaces fluorescent dye from DNA, flagging APE1 artifacts; shares compounds with APE1 inh-1; DNA fluorescent dye displacement counterscreen, fluorescence; Potency, µM (top dose mostly 28.5 µM), usual class: inhibitors; 480 tested, 7% active;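 note: loss of thiazole orange fluorescence as the dye is displaced from duplex DNA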
EndoIV counter = blocks E. coli endonuclease IV DNA cleavage | shares compounds with APE1 inh-1 | E. coli Endo IV, fluorogenic AP-site DNA cleavage | Potency, µM (highest dose often 27.1 µM), most hits filed as inhibitors | 560 tested, 4% active
APE1 inh-2 = confirmation of inhibitors of human APE1 endonuclease. AID 2572. 750 tested, 44% active. Potency, µM (series often up to 57.1 µM), usual class: inhibitors. purified APE1, fluorogenic abasic-site DNA cleavage. shares compounds with APE1 inh-1; note: nearly all actives have a fitted effect of over 30% in size
APE1 FP = APE1 (human) DNA binding inhibition, fluorescence polarization; shares compounds with APE1 inh-1; APE1 binding to TAMRA-labelled double-stranded DNA, fluorescence polarization displacement; Potency, µM (doses to about 28.5 µM), most hits filed as inhibitors; 480 tested, 7% active; AID 2573
RECQ1 inh-2 = blocks human RECQ1 DNA unwinding. 1,100 tested, 15% active. Potency, µM (top dose mostly 119 µM), most hits filed as inhibitors. AID 504841. shares compounds with RECQ1 inh-1. recombinant RECQ1 DNA unwinding, red fluorescence; note: nearly all actives have a fitted effect of over 50% in size
Each line names hits and unclear results; the compound was inactive in the other large screens (follow-up assays come after a bar, where shown). Rows were chosen to be rich in hits. Some 0.92% of all compounds tested hit in one or more screens of this group. Calls come from the whole dose curve; as a rule, active = well fitted curve in the direction sought with a large enough effect; inconclusive = small, poorly fitted or top-dose-only effect, or another doubt; inactive = no such curve, though single readings can be large; an effect the other way counts as inactive or inconclusive.

O=C(Nc1cccc(S(=O)(=O)NC2=NCCCCC2)c1)c1cc(-c2ccco2)nc2ccccc12	APE1 inh-1 13µM, BLM helicase inh inconclusive, RECQ1 inh-1 20µM (no result: TDP1 block) | DNA dye displace inactive | EndoIV counter inactive | APE1 inh-2 inconclusive | APE1 FP inactive | RECQ1 inh-2 inconclusive
C=CCOC(=O)C1C(=O)CC(C)(O)C(C(=O)OCC=C)C1c1ccc(N(C)C)cc1 (configuration not stated)	RECQ1 inh-1 inconclusive | RECQ1 inh-2 inactive
NC1=NC(=O)/C(=C\c2ccco2)S1	APE1 inh-1 22µM, FEN1 inhibitor 50µM, RECQ1 inh-1 inconclusive (no result: TDP1 block) | DNA dye displace inconclusive | EndoIV counter inactive | APE1 inh-2 inconclusive | APE1 FP inactive | RECQ1 inh-2 inactive
COC1OC(COC(=O)c2ccccc2)C(OC(=O)c2ccccc2)C1OC(=O)c1ccccc1 (configuration not stated)	none (no result: TDP1 block, RECQ1 inh-1)
C=C(CO)C1Cc2cc(C(C)=O)ccc2O1 (configuration not stated)	APE1 inh-1 20µM, FEN1 inhibitor inconclusive, RECQ1 inh-1 inconclusive (no result: TDP1 block) | DNA dye displace inactive | EndoIV counter inactive | APE1 inh-2 10µM | APE1 FP inactive | RECQ1 inh-2 inconclusive
c1coc(-c2nn3c(-c4ccco4)nnc3s2)c1	APE1 inh-1 inconclusive, RECQ1 inh-1 inconclusive (no result: TDP1 block) | RECQ1 inh-2 inconclusive
CC1(C)Cc2c(sc3[nH]c(=S)n(Cc4ccco4)c(=O)c23)CO1	APE1 inh-1 35µM, RECQ1 inh-1 inconclusive (no result: TDP1 block) | DNA dye displace inactive | EndoIV counter inactive | APE1 inh-2 inactive | APE1 FP inconclusive | RECQ1 inh-2 inactive
C#CCOCCOCCOCCNc1nc(N2CCN(C(=O)CCCCCCCCCCNC(=O)[C@H]([C@@H](C)CC)n3cc(CCCCN=C(N)N)nn3)CC2)nc(N2CCN(C(=O)CCCCCCCCCCNC(=O)[C@H]([C@@H](C)CC)n3cc(CCCCN=C(N)N)nn3)CC2)n1	APE1 inh-1 inconclusive (no result: FEN1 inhibitor, BLM helicase inh, RECQ1 inh-1)
O=C1CCCC2=C1C(c1ccc(O)c(O)c1)Nc1ccc3ncccc3c12 (configuration not stated)	APE1 inh-1 14µM, FEN1 inhibitor inconclusive, BLM helicase inh inconclusive, RECQ1 inh-1 inconclusive (no result: TDP1 block) | DNA dye displace inconclusive | EndoIV counter inactive | APE1 inh-2 inconclusive | APE1 FP inactive | RECQ1 inh-2 inconclusive
CC(=O)NC1=NC(=O)/C(=C/c2cc(C)n(-c3cccc(C(=O)O)c3)c2C)S1	APE1 inh-1 3.5µM, FEN1 inhibitor 50µM, TDP1 block 3.5µM, RECQ1 inh-1 inconclusive | DNA dye displace inactive | EndoIV counter inactive | APE1 inh-2 4.5µM | APE1 FP inconclusive | RECQ1 inh-2 20µM
c1ccc(Nc2cccc3c(Nc4ccccc4)cccc23)cc1	RECQ1 inh-1 inconclusive | RECQ1 inh-2 inactive
C#CCOCCOCCOCCNc1nc(N2CCN(C(=O)CCCCCCCCCCNC(=O)[C@H]([C@@H](C)CC)n3cc(CCCCCN)nn3)CC2)nc(N2CCN(C(=O)CCCCCCCCCCNC(=O)[C@H]([C@@H](C)CC)n3cc(CCCCN=C(N)N)nn3)CC2)n1	APE1 inh-1 inconclusive (no result: FEN1 inhibitor, BLM helicase inh, RECQ1 inh-1)

Screening data from PubChem BioAssay.
